Active and inactive are the calls of the source. How the source made its calls: active means hit-call score of the fitted dose curve at least 0.9, where 1 is the maximum; inactive means score below 0.9.
Legend:
[1] = BSK_LPS_SRB: Viability Assessment in the BioMAP Diversity Plus: LPS Assay (AID 2283079); details: primary human HUVEC with PBMC;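 further: total protein by sulforhodamine B absorbance as a cytotoxicity measure; measured one day after compound addition; fitted in both directions against DMSO so loss or gain of signal counts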
How it was run: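 Overt cytotoxicity was gauged by sulforhodamine B total-protein staining in a primary human vascular endothelial and mononuclear cell co-culture 24 h post-dosing. Activity was fitted in both directions relative to DMSO.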

[2] = read-out: Interleukin-1 alpha (IL1a), IL1A (gene 3552); assay: BSK_LPS_IL1a: BioMAP Diversity Plus: LPS Assay for Interleukin-1 alpha (IL1a) Biomarker Activity (AID 2283080); details: primary human HUVEC with PBMC; actives raise or lower the signal
How it was run: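 Measured: IL-1 alpha via ELISA at 24 h in LPS-activated human umbilical vein endothelium–PBMC co-culture. Baseline: DMSO, bidirectional fitting.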

[3] = read-out: Monocyte Chemoattractant Protein-1 (MCP1), CCL2 (gene 6347); assay: BSK_LPS_MCP1: BioMAP Diversity Plus: LPS Assay for Monocyte Chemoattractant Protein-1 (MCP1) Biomarker Activity (AID 2283081); details: primary human HUVEC with PBMC; actives raise or lower the signal;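 on AC50: secreted MCP-1 protein quantified by ELISA in culture supernatant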
How it was run: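 LPS-stimulated HUVEC/PBMC co-culture; chemical, 24 h; MCP-1 by ELISA; bidirectional fit vs DMSO; cytotoxicity via SRB (0.1% stain, 10% TCA fix, 560 nm) in parallel wells.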

[4] = BSK_LPS_PGE2: BioMAP Diversity Plus: LPS Assay for Prostaglandin E2 (PGE2) Biomarker Activity (AID 2283082); details: primary human HUVEC with PBMC; actives raise or lower the signal;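 on AC50: secreted prostaglandin E2 measured by ELISA in LPS-stimulated co-culture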
How it was run: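 Primary human endothelial cells and blood mononuclear cells, co-cultured with LPS, receive test chemical; PGE2 ELISA follows at 24 h, with SRB-stained parallel cultures flagging cytotoxicity.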

[5] = read-out: Macrophage colony-stimulating factor (MCSF), CSF1 (gene 1435); assay: BSK_LPS_MCSF: BioMAP Diversity Plus: LPS Assay for Macrophage colony-stimulating factor (MCSF) Biomarker Activity (AID 2283083); details: primary human HUVEC with PBMC; actives raise or lower the signal
How it was run: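 Compound is added to a human vascular primary co-culture of umbilical vein endothelium and blood mononuclear cells. After 24 h, M-CSF is quantified by ELISA. Signal changes are fitted in both directions against DMSO.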

[6] = read-out: Tissue Factor, F3 (gene 2152); assay: BSK_LPS_TissueFactor: BioMAP Diversity Plus: LPS Assay for Tissue Factor Biomarker Activity (AID 2283084); details: primary human HUVEC with PBMC; actives raise or lower the signal
How it was run: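 In this co-culture system of umbilical vein endothelium with PBMC, stimulated with LPS, cell-surface CD142 is detected by ELISA at 24 h. Endpoint values derive from bidirectional fitting, DMSO serving as baseline.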

[7] = read-out: Tumor necrosis factor (Homo sapiens) (UniProt P01375); assay: BSK_LPS_TNFa: BioMAP Diversity Plus: LPS Assay for Tumour Necrosis Factor alpha (TNFa) Biomarker Activity (AID 2283085); details: primary human HUVEC with PBMC; actives raise or lower the signal;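 on AC50: TNFa protein level quantified by ELISA in the co-culture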
How it was run: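 ELISA-based TNFa endpoint in a human endothelial–PBMC co-culture sampled 24 h post-exposure. Curves were fitted in both directions using DMSO as baseline of activity.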

[8] = read-out: Vascular cell adhesion molecule 1 (VCAM1), VCAM1 (gene 7412); assay: BSK_LPS_VCAM1: BioMAP Diversity Plus: LPS Assay for Vascular cell adhesion molecule 1 (VCAM1) Biomarker Activity (AID 2283086); details: primary human HUVEC with PBMC; actives raise or lower the signal
How it was run: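 Measured by ELISA: VCAM-1 in LPS-activated HUVEC/PBMC co-cultures 24 h after treatment. Values reflect bidirectional fitting with DMSO as baseline.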

CD38, CD38 (gene 952) = assay: BSK_SAg_CD38: BioMAP Diversity Plus: SAg Assay for CD38 Biomarker Activity (AID 2283087); details: primary human HUVEC with PBMC; actives raise or lower the signal
How it was run: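 Measures CD38 on a human endothelial/PBMC co-culture driven by SEB and TSST-1, 24 h after compound exposure, using ELISA with fluorescence detection; DMSO defines baseline for bidirectional curve fitting.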

CD69, CD69 (gene 969) = assay: BSK_SAg_CD69: BioMAP Diversity Plus: SAg Assay for CD69 Biomarker Activity (AID 2283089); details: primary human HUVEC with PBMC; actives raise or lower the signal;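 on AC50: cell surface CD69 protein quantified by ELISA with fluorescence detection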
How it was run: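 Primary human vascular co-culture (umbilical vein endothelium with peripheral blood mononuclear cells) exposed to test chemical for 24 h. CD69 levels quantified by fluorescence ELISA; DMSO served as negative control for bidirectional fitting.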

[9] = read-out: Monocyte Chemoattractant Protein-1 (MCP1), CCL2 (gene 6347); assay: BSK_SAg_MCP1: BioMAP Diversity Plus: SAg Assay for Monocyte Chemoattractant Protein-1 (MCP1) Biomarker Activity (AID 2283090); details: primary human HUVEC with PBMC; actives raise or lower the signal
How it was run: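 Values derive from bidirectional fitting of ELISA-measured MCP1 against DMSO controls. Readings were taken 24 h after dosing human vascular endothelial cells co-cultured with peripheral blood mononuclear cells under superantigen stimulation.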

[10] = read-out: E-selectin (Homo sapiens) (UniProt P16581); assay: BSK_SAg_Eselectin: BioMAP Diversity Plus: SAg Assay for Eselectin Biomarker Activity (AID 2283091); details: primary human HUVEC with PBMC; actives raise or lower the signal
How it was run: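 Primary human endothelial cells and peripheral blood mononuclear cells were co-cultured and exposed to chemical for 24 hours. E-selectin levels were then quantified by ELISA, with bidirectional curve fitting normalised to DMSO controls.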

[11] = read-out: Monokine induced gamma interferon (MIG), CXCL9 (gene 4283); assay: BSK_SAg_MIG: BioMAP Diversity Plus: SAg Assay for Monokine induced gamma interferon (MIG) Biomarker Activity (AID 2283092); details: primary human HUVEC with PBMC; actives raise or lower the signal
How it was run: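 Endothelial cells and PBMC were co-cultured, exposed to test chemicals, and sampled 24 h later. MIG was measured by ELISA, and responses were fitted in both directions relative to DMSO.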

[12] = BSK_SAg_PBMCCytotoxicity: PBMC Cytotoxicity Assessment in the BioMAP Diversity Plus: SAg Assay (AID 2283093); details: primary human HUVEC with PBMC;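 further: fitted both ways against DMSO so a hit may be loss or gain of signal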;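 on AC50: PBMC superantigen activated with SEB plus TSST-1 one hour after compound addition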
How it was run: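 PBMC viability by Alamar Blue reduction, fluorescence read at 546/580 nm after 6 h dye exposure. Cells were dosed 1 h before SEB plus TSST-1 activation (20 ng/mL final each), then held 90 h; endothelial/PBMC human co-culture.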

[13] = read-out: Interleukin-8 (IL8), CXCL8 (gene 3576); assay: BSK_SAg_IL8: BioMAP Diversity Plus: SAg Assay for Interleukin-8 (IL8) Biomarker Activity (AID 2283094); details: primary human HUVEC with PBMC; actives raise or lower the signal
How it was run: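 Primary human endothelial cells with PBMC, exposed 24 h; IL-8 determined by ELISA, analysed bidirectionally relative to DMSO.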

[14] = BSK_SAg_Proliferation: Cell Proliferation Assessment in the BioMAP Diversity Plus: SAg Assay (AID 2283095); details: primary human HUVEC with PBMC;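 further: relative cell number as total protein by SRB absorbance in sub-confluent culture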
How it was run: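 A human primary co-culture of umbilical vein endothelium and blood mononuclear cells receives compound; relative cell number is quantified at 96 h by SRB staining and 560 nm absorbance, with DMSO-referenced bidirectional curve fitting.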

[15] = BSK_SAg_SRB: Viability Assessment in the BioMAP Diversity Plus: SAg Assay (AID 2283096); details: primary human HUVEC with PBMC;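 further: cells read one day after compound addition; hits may be either gain or loss of signal compared with DMSO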
How it was run: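 Compounds were added to a human vascular co-culture of umbilical vein endothelium and PBMC. After 24 h, parallel cultures were fixed with 10% TCA, stained with 0.1% sulforhodamine B and read at 560 nm. Gain or loss of signal was fitted relative to DMSO.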

CD40, CD40 (gene 958) = assay: BSK_SAg_CD40: BioMAP Diversity Plus: SAg Assay for CD40 Biomarker Activity (AID 2283088); details: primary human HUVEC with PBMC; actives raise or lower the signal
How it was run: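 Fluorescence ELISA read-out of CD40 from umbilical vein endothelium plus peripheral blood mononuclear cells, sampled 24 h after dosing. Values come from bidirectional curve fitting with DMSO as baseline.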

Measured: AC50

E-selectin (Homo sapiens), sequence (P16581 whole entry, looked up): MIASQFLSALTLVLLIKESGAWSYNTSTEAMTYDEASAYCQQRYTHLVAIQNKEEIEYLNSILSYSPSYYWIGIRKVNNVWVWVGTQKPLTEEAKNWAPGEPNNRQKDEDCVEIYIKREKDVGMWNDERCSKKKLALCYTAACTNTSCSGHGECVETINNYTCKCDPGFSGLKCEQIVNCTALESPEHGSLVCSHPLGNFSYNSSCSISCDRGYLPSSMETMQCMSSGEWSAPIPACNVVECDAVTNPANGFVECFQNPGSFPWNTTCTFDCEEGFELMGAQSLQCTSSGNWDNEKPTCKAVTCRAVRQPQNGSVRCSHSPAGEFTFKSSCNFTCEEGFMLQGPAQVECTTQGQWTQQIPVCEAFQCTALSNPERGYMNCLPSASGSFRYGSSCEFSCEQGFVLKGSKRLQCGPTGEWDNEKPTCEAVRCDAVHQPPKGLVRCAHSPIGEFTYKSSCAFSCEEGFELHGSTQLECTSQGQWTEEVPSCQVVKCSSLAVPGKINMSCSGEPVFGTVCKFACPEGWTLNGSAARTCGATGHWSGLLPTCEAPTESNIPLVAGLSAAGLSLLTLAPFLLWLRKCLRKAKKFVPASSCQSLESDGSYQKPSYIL
Tumor necrosis factor (Homo sapiens), sequence (P01375 whole entry, looked up): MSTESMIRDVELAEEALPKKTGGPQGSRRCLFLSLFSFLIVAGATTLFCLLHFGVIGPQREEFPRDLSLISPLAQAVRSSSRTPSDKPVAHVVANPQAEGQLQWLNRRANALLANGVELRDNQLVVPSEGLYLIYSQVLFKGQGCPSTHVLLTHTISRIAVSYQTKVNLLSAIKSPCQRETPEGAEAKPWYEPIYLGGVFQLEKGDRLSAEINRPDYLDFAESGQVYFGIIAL

CN(C)C(=O)Nc1cccc(C(F)(F)F)c1
inactive: [1] | [2] | [3] | [4] | [5] | [6] | [7] | [8] | CD38, CD38 (gene 952) | CD69, CD69 (gene 969) | [9] | [10] | [11] | [12] | [13] | [14] | [15]

CSc1nnc(C(C)(C)C)c(=O)n1N
inactive: [1] | [2] | [3] | [4] | [5] | [6] | [7] | [8] | CD38, CD38 (gene 952) | CD69, CD69 (gene 969) | [9] | [10] | [11] | [12] | [13] | [14] | [15]

Cc1nn(-c2cc(NS(C)(=O)=O)c(Cl)cc2Cl)c(=O)n1C(F)F
inactive: [1] | [2] | [3] | [4] | [5] | [6] | [7] | CD38, CD38 (gene 952) | CD40, CD40 (gene 958) | CD69, CD69 (gene 969) | [9] | [10] | [11] | [12] | [13] | [14] | [15]

CC(COc1ccc(Oc2ccccc2)cc1)Oc1ccccn1 (centres undefined)
active: [4] 3.97 µM | [12] 12 µM | [14] 26.7 µM | [15] 7.1 µM
inactive: [1] | [2] | [3] | [5] | [6] | [7] | CD38, CD38 (gene 952) | CD69, CD69 (gene 969) | [9] | [10] | [11] | [13]

COP(=O)(OC)OC(Br)C(Cl)(Cl)Br (centres undefined)
inactive: [4]
active: [1] 26 µM | [2] 32.3 µM | [3] 36.5 µM | [5] 28.5 µM | [6] 15.2 µM | [7] 28.9 µM | CD38, CD38 (gene 952) 31.5 µM | CD40, CD40 (gene 958) 30.2 µM | CD69, CD69 (gene 969) 30.1 µM | [10] 22.7 µM | [11] 36.8 µM | [12] 14.7 µM | [13] 22.9 µM | [14] 7.28 µM | [15] 30.4 µM

COc1cccc(C(=O)NN(C(=O)c2cc(C)cc(C)c2)C(C)(C)C)c1C
inactive: [1] | [2] | [3] | [4] | [5] | [6] | [7] | CD38, CD38 (gene 952) | CD69, CD69 (gene 969) | [9] | [10] | [11] | [12] | [13] | [14] | [15]

From PubChem BioAssay (EPA / NIEHS)
